Our source for the growth values is PubChem BioAssay (NCI).

Test systems include NCI-H23 lung; NCI-H226 lung; NCI-H322M lung; HOP-62 NSCLC; NCI-H460 lung; HOP-92 NSCLC; NCI-H522 lung; A549/ATCC NSCLC; 786-0 renal; COLO 205 colon; DU-145 prostate; K-562 leukemia; MALME-3M melanoma; MDA-MB-231 breast; RXF 393 renal; SF-268 CNS; SF-295 CNS; SF-539 CNS; UACC-257 melanoma; M14 melanoma.
What all share (experiment): NCI-60 one-dose screen, 48 h (100 = growth as untreated, 0 = no growth, -100 = all killed)
Holding throughout (settings): 10 µM unless noted

Molecules are shown by their SMILES. About 83,000 compounds went through this panel and 20% of them were active in at least one assay; those are over-represented in the sample as a whole.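 Testing used 96-well plates and a 48-hour single-concentration exposure. Example: -40 means 40% of the starting cells died.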 Unmarked numbers belong to inactive results. Activity calls are given as the source filed them. Rule for the calls: active = growth percent below 10; inactive = the rest.

With `CC(Cc1cccc2ccccc12)C(N)=O` (stereo not given), the growth is 99.9% with NCI-H23 lung; 100% in the assay on NCI-H226 lung; 98.1% in the assay with NCI-H322M lung; 94.6% with HOP-62 NSCLC; 110% with NCI-H460 lung; 81.1% with HOP-92 NSCLC. In addition, the growth in the assay on NCI-H522 lung was 96.6%; in the assay with A549/ATCC NSCLC, 96.7%; with 786-0 renal, 97.7%; in the assay on COLO 205 colon it was 111%; with DU-145 prostate it was 110%; with K-562 leukemia it was 104%. The growth was 111% in the assay with MALME-3M melanoma; 100% in the assay with MDA-MB-231 breast; 113% with RXF 393 renal; 106% in the assay with SF-268 CNS; 100% in the assay on SF-295 CNS; 96.6% in the assay with SF-539 CNS. Moreover, the growth with UACC-257 melanoma is 104%; in the assay with M14 melanoma, 108%.
Turning to `CCn1c2ccccc2c2cc(C(O)c3cccc4ncccc34)ccc21` (stereo not given), the growth with NCI-H23 lung is -42.3% (active); in the assay with NCI-H226 lung it was 23.7%; in the assay with NCI-H322M lung it was 34.8%; with HOP-62 NSCLC it was 32.8%; in the assay with NCI-H460 lung it was 10.1%; in the assay on HOP-92 NSCLC, 29.3%. For the same molecule, the growth in the assay on NCI-H522 lung is 8.82% (active); with A549/ATCC NSCLC, 20.7%; in the assay with 786-0 renal it was 6.42% (active); in the assay on COLO 205 colon, -33.9% (active); in the assay with DU-145 prostate it was 8.08% (active); with K-562 leukemia, 8.65% (active). Besides, the growth in the assay on MALME-3M melanoma was 57.7%; in the assay with MDA-MB-231 breast it was 24.3%; with RXF 393 renal, 40.6%; with SF-268 CNS, 28.6%; in the assay with SF-295 CNS, 18.4%; in the assay with SF-539 CNS it was 6.53% (active). Further, the growth is 70.8% in the assay on UACC-257 melanoma and -4.81% (active) with M14 melanoma.
For `COc1cccc(CNc2nnc(C)c(C)n2)c1O`, the growth with NCI-H23 lung is 96.5%; in the assay with NCI-H226 lung, 89.1%; in the assay on NCI-H322M lung it was 108%; in the assay on HOP-62 NSCLC, 95.6%; in the assay on NCI-H460 lung, 102%; in the assay with HOP-92 NSCLC, 81.2%. For the same molecule, the growth in the assay with NCI-H522 lung was 90.7%; in the assay on A549/ATCC NSCLC, 93.7%; with 786-0 renal, 104%; with COLO 205 colon it was 109%; in the assay on DU-145 prostate, 108%; with K-562 leukemia, 102%. Further, the growth is 108% in the assay on MALME-3M melanoma; 96.3% in the assay on MDA-MB-231 breast; 123% in the assay on RXF 393 renal; 100% in the assay with SF-268 CNS; 97% in the assay on SF-295 CNS; 99.7% in the assay with SF-539 CNS. In addition, the values for the growth in the assay on UACC-257 melanoma and in the assay on M14 melanoma were 95% and 101%, respectively.
For the molecule `CO[C@]12C=C/C(=C(/C(=O)OCc3cccnc3)C(=O)CCCCCCCC[C@]3(OC)C=C/C(=C(/C(=O)OCc4cccnc4)C(=O)CCCCCCCC1)O3)O2`, the growth in the assay with NCI-H23 lung is -75.3% (active); in the assay on NCI-H226 lung, -78.1% (active); in the assay with NCI-H322M lung, -85% (active); with HOP-62 NSCLC it was -33.1% (active); in the assay on NCI-H460 lung, -18.3% (active); in the assay with HOP-92 NSCLC, -28.5% (active). Moreover, the growth in the assay with NCI-H522 lung is -39.6% (active); in the assay with A549/ATCC NSCLC it was -19.6% (active); in the assay with 786-0 renal it was -64.1% (active); with COLO 205 colon, -56.5% (active); with DU-145 prostate it was -95.3% (active); in the assay on K-562 leukemia it was 0.254% (active). Moreover, the growth in the assay with MALME-3M melanoma is -38.4% (active); in the assay with MDA-MB-231 breast, -38.3% (active); with RXF 393 renal it was -75.4% (active); with SF-268 CNS it was -72.1% (active); in the assay on SF-295 CNS it was -79.1% (active); in the assay with SF-539 CNS, -55.2% (active). Further, the growth in the assay on UACC-257 melanoma is -43.2% (active); in the assay on M14 melanoma, -47% (active).
Take `COc1cccc2cc(N(C)c3nc(C)nc4c3CCC4)ccc12`: the growth with NCI-H23 lung is 22.4%; in the assay with NCI-H226 lung it was 25.8%; in the assay on NCI-H322M lung, 59.1%; with HOP-62 NSCLC it was 14.7%; with NCI-H460 lung, 6.85% (active); in the assay with HOP-92 NSCLC, 0.483% (active). In addition, the growth was -16.9% (active) with NCI-H522 lung; 14.8% in the assay with A549/ATCC NSCLC; 3.77% (active) in the assay with 786-0 renal; -66.4% (active) in the assay on COLO 205 colon; 5.3% (active) with DU-145 prostate; 10.4% in the assay with K-562 leukemia. The growth with MALME-3M melanoma was 57.4%; in the assay with MDA-MB-231 breast, 24.8%; in the assay on RXF 393 renal, 44%; in the assay with SF-268 CNS it was 25.9%; in the assay on SF-295 CNS, 15.3%; in the assay with SF-539 CNS it was -0.597% (active). Besides, the figures for the growth in the assay on UACC-257 melanoma and with M14 melanoma were 59.1% and 6.91% (active), respectively.
On to `C#Cc1cccc(Nc2ncnc3ccc(-c4cnc(Cl)c(NS(C)(=O)=O)c4)cc23)c1`, for which the growth in the assay on NCI-H23 lung is -5.52% (active); with NCI-H226 lung, 2.26% (active); in the assay on NCI-H322M lung it was -42.3% (active); in the assay with HOP-62 NSCLC, 3.57% (active); with NCI-H460 lung, 6.42% (active); with HOP-92 NSCLC, -17.1% (active). Also, the growth is -22.8% (active) with NCI-H522 lung; -28.5% (active) with A549/ATCC NSCLC; -14.6% (active) in the assay with 786-0 renal; -69.2% (active) with COLO 205 colon; 2.5% (active) in the assay with DU-145 prostate; 11.2% in the assay on K-562 leukemia. Also, the growth in the assay on MALME-3M melanoma was -35.5% (active); with MDA-MB-231 breast, -6.68% (active); in the assay with RXF 393 renal, -54.9% (active); in the assay with SF-268 CNS, -30.1% (active); with SF-295 CNS it was -31.9% (active); in the assay on SF-539 CNS, -38.4% (active). Besides, the results for the growth in the assay with UACC-257 melanoma and with M14 melanoma were -9.67% (active) and -26.7% (active), respectively.
As for `C#CCOC(=O)C(N)CSSCC(N)C(=O)O` (stereo not given), the growth was 103% in the assay with NCI-H23 lung; 112% with NCI-H226 lung; 91.2% in the assay with NCI-H322M lung; 94.9% in the assay on HOP-62 NSCLC; 90.4% in the assay on NCI-H460 lung; 97.5% with HOP-92 NSCLC. Further, the growth was 86.1% with NCI-H522 lung; 98.2% in the assay on A549/ATCC NSCLC; 100% in the assay with 786-0 renal; 104% in the assay with COLO 205 colon; 119% in the assay with DU-145 prostate; 108% in the assay on K-562 leukemia. In addition, the growth in the assay on MALME-3M melanoma was 95.6%; with MDA-MB-231 breast it was 105%; in the assay on RXF 393 renal, 114%; in the assay with SF-268 CNS, 100%; in the assay with SF-295 CNS it was 103%; in the assay on SF-539 CNS it was 90.8%. The figures for the growth in the assay on UACC-257 melanoma and in the assay on M14 melanoma were 104% and 100%, respectively.
